# Over roughly 1,700 compounds, “T3 sensor activation Q score (MG/GFP ratio z-score vs DMSO controls)” has its median near 0.25; the highest 2% begin near 1.9. The entries come from a sample that favours the highest values as a whole.
# Tested on: ppGalNAc-T3 sensor
# Assay: T3 sensor activation Q score (MG/GFP ratio z-score vs DMSO controls) (SD units); higher = more sensor activation (inhibition of ppGalNAc-T3 glycosylation)
# Details: HEK293 sensor cells; 10 µM; 6 h
# Description: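 Cells were treated with compound at 10 uM for 6 h, then MG/GFP ratio was read by flow cytometry (10,000 cells per well, duplicate wells). Q = (R - R_neg)/SD_neg relative to DMSO vehicle controls; the signal rises when the glycosyltransferase is inhibited.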
row,Compound,T3 sensor activation Q score
1,CC(CC(C#N)(c1ccccc1)c1ccccc1)N1CCCCC1 (stereo not given),0.05
2,CC12CCC3C(CC=C4CC(O)CCC43C)C1C/C(=C\N1CCCC1)C2=O (stereo not given),1.9
3,O=C(NC(=O)c1c(F)cccc1F)Nc1cc(Cl)c(F)c(Cl)c1F,-0.65
4,CCOC(=O)c1ccc2[nH]c(-c3ccc(S(=O)(=O)F)cc3)cc(=O)c2c1,0.95
5,O=C(OC1CCCCC1)c1ccccc1C(=O)OC1CCCCC1,0.2
6,O=c1cccc2n1C[C@H]1C[C@@H]2CN2CCCC[C@@H]12,0.2
7,Nc1nc(N)c2cnnn2n1,0.5
8,Oc1cccc2nc3ccccc3nc12,-0.35
9,O=C1N(c2nncs2)CCN1[N+](=O)[O-],2.65
10,CN1C2c3ccccc3C3C4c5ccccc5C(C31)C(C2[N+](=O)[O-])N4C (stereo not given),1.1
11,CC[C@@]1(O)C(=O)OCc2c1cc1n(c2=O)Cc2cc3ccccc3nc2-1,-1.75
12,FCCN(CCF)c1cccc(Cl)c1,1.9
13,CC(=O)Nc1cc([As](=O)(O)O)ccc1O,1.4
14,CC1(C)CC(=O)CC(C)(C)N1O,-1.9
15,NC(=S)c1cn([C@@H]2O[C@H](CO)[C@@H](O)[C@H]2O)c2ncnc(N)c12,4.95
16,C=CCNC(=S)Nc1ccc(OC(=O)Nc2ccc(Cl)c(Cl)c2)cc1,0.4
17,c1ccc2nc(OCCN3CC3)ccc2c1,1
18,CN1C(=O)CC[C@@]2(C)C1=CC[C@@H]1[C@@H]2CC[C@@]2(C)[C@H]1CC[C@]2(C)O,0.4
19,c1ccc2c(c1)Sc1ccccc1N2CC1CN2CCC1CC2 (stereo not given),-0.15
20,C1CC2NCCC3NCCC(N1)N32 (stereo not given),-0.95
21,Cn1cc(C=O)c2nccnc21,-1.5
22,CC12CCC3C(CCC4Cc5[nH]c6ccccc6c5CC43C)C1CCC2O (stereo not given),0.6
23,COc1ccc2c(c1)NP(=S)(Oc1ccccc1)N2 (stereo not given),-0.15
24,C[C@H]1CC[C@@]2(C)[C@@H](CC[C@@H]3[C@@H]2CC[C@]2(C)[C@@H](O)CC[C@@H]32)C1,3
25,CCC1CCC(C)N(N=O)C1 (stereo not given),1.05

# — the supplement of paper PMC5407854, “Inhibitor of ppGalNAc-T3-mediated O-glycosylation blocks cancer cell invasiveness and lowers FGF23 levels” (eLife, 2017)
